Reference: PubChem BioAssay
Active and inactive are the calls of the source. Unless noted, how the calls were made is not given here.

Experiments:
[1] = compounds binding Alexa647 anti-His antibody – biochemical, small-molecule microarray, 635 nm fluorescence, artefact control for SMM control protein annotation, primary screen (AID 1128); details: higher = more signal;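 further: score merges feature fluorescence with signal-to-noise for each printed compound spot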
[2] = tested on: Human papillomavirus type 1a E7 protein (residues 1-88); assay: HPV1a E7 small-molecule binders, primary screen, biochemical, small-molecule microarray, residues 1-88, 635 nm (AID 1129); details: small-molecule microarray binding, fluorescence 635 nm; higher = more signal
[3] = target: Focal adhesion kinase 1 (Homo sapiens) (UniProt Q05397); assay: PTK2 protein binding on printed compound slides – biochemical, small-molecule microarray, 635/667 nm fluorescence, BSA, DTT, primary screen (AID 1130); details: 635 nm fluorescence, higher = more signal;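 further: composite of spot emission at 667 nm and signal to noise over triplicate slides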
[4] = tested on: Fibrinogen (Alexa647-labelled); assay: Alexa647-fibrinogen binding to printed small molecules – biochemical, small-molecule microarray, 635/667 nm fluorescence, artefact control for SMM control-protein annotation, profiling panel (AID 1131); details: fibrinogen-A647 binding fluorescence, higher = more signal;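 further: z-score merges 667 nm fluorescence with per-spot signal-to-noise over triplicate slides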
[5] = target: Follistatin (Homo sapiens) (UniProt P19883); assay: FST protein binding to printed compounds – biochemical, small-molecule microarray, 635/667 nm fluorescence, primary screen (AID 1132); details: 635 nm fluorescence, higher = more signal
[6] = target: Fibroblast growth factor 2 (Homo sapiens) (UniProt P09038); assay: basic fibroblast growth factor binding to printed compounds – biochemical, small-molecule microarray, 635/667 nm fluorescence, primary screen (AID 1133); details: FGF2, fluorescence 635/667, higher = more signal
[7] = JC-1 mitochondrial potential readout, lung cancer cells – cell-based, A549, JC-1 fluorescence, basal, 24 h, 100 nL, profiling panel (AID 1138); details: higher = more signal;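 further: A549 lung adenocarcinoma cells under basal conditions with no added stimulus; test concentration not given here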
Lefty1 = Lefty1 protein binding to printed compounds – biochemical, small-molecule microarray, 635/667 nm fluorescence, primary screen (AID 1139); details: fluorescence 635/667, higher = more signal
[8] = tested on: wheat germ agglutinin (Triticum aestivum), Alexa647-labelled; assay: Alexa647-WGA lectin binding to printed small molecules – biochemical, small-molecule microarray, 635/667 nm fluorescence, artefact control for SMM control-protein annotation, profiling panel (AID 1140); details: WGA-A647 binding, 635 nm fluorescence, higher = more signal;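 further: score merges 667 nm feature emission with signal to noise over triplicate slides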
[9] = target: Luciferin 4-monooxygenase (Photinus pyralis) (UniProt P08659); assay: inhibition of purified Photinus pyralis luciferase – biochemical, luminescence, purified enzyme, 2006 set, primary screen (AID 1141); details: purified firefly luciferase, SteadyGlo luminescence, 30 min; higher = more signal, called active from +8 up or from −8 down;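 further: cell-free assay with purified firefly luciferase at 100 ng per well in PBS; test concentration not given here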
[10] = tested on: Wnt5a (protein binding on small-molecule microarray); assay: small molecules binding Wnt5a protein – biophysical, small-molecule microarray, 635/667 nm fluorescence, primary screen (AID 1142); details: 635 nm fluorescence, higher = more signal;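 further: fluorescence read at 667 nm with signal to noise per printed feature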
[11] = ATP-based viability of Huh7 replicon cells – cell-based, CellTiter-Glo luminescence, basal, 48 h, cytotoxicity control for HCV replication inhibitor project, primary screen (AID 1143); details: higher = more signal, called active from +8 up or from −8 down;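 further: Huh7 hepatoma cells carrying a hepatitis C replication reporter with no stimulus; test concentration not given here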
[12] = Pseudomonas biofilm growth suppression – PAO1 strain, BacTiter-Glo luminescence, LB-PBS, primary screen (AID 1144); details: P. aeruginosa PAO1 biofilm, 12 h, higher = more signal
[13] = basal CRE-LacZ reporter activity in PC12 – cell-based, unstimulated, primary screen (AID 1145); details: no forskolin, luminescence, 4.5 h, higher = more signal, called active from +8 up or from −8 down
[14] = forskolin-driven CRE-LacZ activity in PC12 – cell-based, CRE-LacZ reporter, forskolin-stimulated, primary screen (AID 1146); details: luminescence, 4.5 h, higher = more signal, called active from +8 up or from −8 down;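 further: PC12 cells with 6xCRE LacZ reporter stimulated by forskolin 10 µM; beta-galactosidase reporter signal reflecting CREB driven transcription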
[15] = target: Streptavidin (Streptomyces avidinii) (UniProt P22629); assay: compounds binding control protein streptavidin – biophysical, small-molecule microarray, 635/667 nm fluorescence, artefact control for SMM compound annotation, primary screen (AID 1147); details: higher = more signal;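 further: signal reflects streptavidin binding to arrayed compounds as a control protein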
[16] = probe aInhba binding on compound microarray – biochemical, small-molecule microarray, 635/667 nm fluorescence, primary screen (AID 1148); details: higher = more signal;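 further: score merges 667nm spot fluorescence with signal-to-noise for antibody binding to printed compounds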
Torsin-1A (Homo sapiens) [17] = target: Torsin-1A (Homo sapiens) (UniProt O14656); assay: TOR1A wild-type binding on microarray – cell lysate, small-molecule microarray, lysate, 635/667 nm, primary screen (AID 1149); details: COS7 hTOR1A-WT lysate, 635 nm fluorescence, higher = more signal
Torsin-1A (Homo sapiens) [18] = target: Torsin-1A (Homo sapiens) (UniProt O14656); assay: torsin A mutant lysate binding on microarrays – cell lysate, small-molecule microarray, COS7 lysate, 635/667 nm fluorescence, primary screen (AID 1150); details: COS7 hTOR1A mutant lysate, 635 nm fluorescence, higher = more signal;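 further: score pools 667 nm emission and signal to noise measuring lysate protein binding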
[19] = tested on: Sonic hedgehog protein (Shh); assay: Sonic hedgehog microarray binding compounds – biochemical, small-molecule microarray, 635/667 nm fluorescence, primary screen (AID 1151); details: 635 nm fluorescence, higher = more signal;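 further: Shh protein binding to compounds spotted on small-molecule microarray slides; score combines spot fluorescence intensity with signal-to-noise across triplicate slides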

Chain of Torsin-1A (Homo sapiens) (O14656 whole entry, looked up): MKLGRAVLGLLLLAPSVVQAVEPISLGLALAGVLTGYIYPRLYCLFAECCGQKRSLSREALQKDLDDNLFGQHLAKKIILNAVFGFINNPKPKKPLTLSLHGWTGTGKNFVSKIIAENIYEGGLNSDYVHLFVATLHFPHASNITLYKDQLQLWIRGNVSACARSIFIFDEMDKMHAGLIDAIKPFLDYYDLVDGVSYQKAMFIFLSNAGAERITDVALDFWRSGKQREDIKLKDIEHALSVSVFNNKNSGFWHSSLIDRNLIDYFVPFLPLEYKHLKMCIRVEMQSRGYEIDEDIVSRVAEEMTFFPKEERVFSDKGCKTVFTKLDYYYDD
Chain of Fibroblast growth factor 2 (Homo sapiens) (P09038 whole entry, looked up): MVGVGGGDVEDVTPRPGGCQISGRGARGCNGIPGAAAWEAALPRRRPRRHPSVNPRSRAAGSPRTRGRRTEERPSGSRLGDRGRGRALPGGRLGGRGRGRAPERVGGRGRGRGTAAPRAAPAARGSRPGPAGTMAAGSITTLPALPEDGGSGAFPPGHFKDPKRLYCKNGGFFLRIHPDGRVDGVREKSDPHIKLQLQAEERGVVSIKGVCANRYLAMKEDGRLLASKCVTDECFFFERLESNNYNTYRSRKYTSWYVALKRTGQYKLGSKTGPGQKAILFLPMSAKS
Chain of Follistatin (Homo sapiens) (P19883 whole entry, looked up): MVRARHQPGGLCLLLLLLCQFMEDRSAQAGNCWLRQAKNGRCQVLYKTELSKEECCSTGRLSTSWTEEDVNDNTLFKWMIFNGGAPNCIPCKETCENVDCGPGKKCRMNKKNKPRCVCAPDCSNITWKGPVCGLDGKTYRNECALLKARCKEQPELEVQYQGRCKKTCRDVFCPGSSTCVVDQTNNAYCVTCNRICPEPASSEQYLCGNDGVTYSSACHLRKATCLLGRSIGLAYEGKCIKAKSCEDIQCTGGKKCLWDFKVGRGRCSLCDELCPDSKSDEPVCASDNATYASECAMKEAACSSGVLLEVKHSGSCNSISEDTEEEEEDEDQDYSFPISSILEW
Chain of Luciferin 4-monooxygenase (Photinus pyralis) (P08659 whole entry, looked up): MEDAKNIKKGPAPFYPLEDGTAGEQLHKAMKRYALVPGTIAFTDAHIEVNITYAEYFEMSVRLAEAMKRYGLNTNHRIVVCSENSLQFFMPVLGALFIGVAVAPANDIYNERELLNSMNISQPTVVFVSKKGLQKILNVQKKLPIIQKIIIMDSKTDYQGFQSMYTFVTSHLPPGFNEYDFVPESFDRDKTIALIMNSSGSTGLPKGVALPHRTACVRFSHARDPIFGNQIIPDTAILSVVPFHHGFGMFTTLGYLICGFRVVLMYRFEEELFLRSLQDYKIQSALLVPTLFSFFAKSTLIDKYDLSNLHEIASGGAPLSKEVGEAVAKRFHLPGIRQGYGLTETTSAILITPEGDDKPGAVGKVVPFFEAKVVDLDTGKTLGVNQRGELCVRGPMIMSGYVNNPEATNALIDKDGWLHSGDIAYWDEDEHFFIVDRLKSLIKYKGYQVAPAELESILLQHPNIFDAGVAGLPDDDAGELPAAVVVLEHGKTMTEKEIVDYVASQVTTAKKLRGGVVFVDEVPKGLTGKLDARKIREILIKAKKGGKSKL
Chain of Streptavidin (Streptomyces avidinii) (P22629 whole entry, looked up): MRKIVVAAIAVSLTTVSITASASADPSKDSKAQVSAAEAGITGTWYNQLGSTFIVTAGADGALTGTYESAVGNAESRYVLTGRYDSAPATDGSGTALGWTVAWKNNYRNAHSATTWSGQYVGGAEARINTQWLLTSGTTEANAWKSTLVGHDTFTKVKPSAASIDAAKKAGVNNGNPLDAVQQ
Chain of Focal adhesion kinase 1 (Homo sapiens) (Q05397 whole entry, looked up): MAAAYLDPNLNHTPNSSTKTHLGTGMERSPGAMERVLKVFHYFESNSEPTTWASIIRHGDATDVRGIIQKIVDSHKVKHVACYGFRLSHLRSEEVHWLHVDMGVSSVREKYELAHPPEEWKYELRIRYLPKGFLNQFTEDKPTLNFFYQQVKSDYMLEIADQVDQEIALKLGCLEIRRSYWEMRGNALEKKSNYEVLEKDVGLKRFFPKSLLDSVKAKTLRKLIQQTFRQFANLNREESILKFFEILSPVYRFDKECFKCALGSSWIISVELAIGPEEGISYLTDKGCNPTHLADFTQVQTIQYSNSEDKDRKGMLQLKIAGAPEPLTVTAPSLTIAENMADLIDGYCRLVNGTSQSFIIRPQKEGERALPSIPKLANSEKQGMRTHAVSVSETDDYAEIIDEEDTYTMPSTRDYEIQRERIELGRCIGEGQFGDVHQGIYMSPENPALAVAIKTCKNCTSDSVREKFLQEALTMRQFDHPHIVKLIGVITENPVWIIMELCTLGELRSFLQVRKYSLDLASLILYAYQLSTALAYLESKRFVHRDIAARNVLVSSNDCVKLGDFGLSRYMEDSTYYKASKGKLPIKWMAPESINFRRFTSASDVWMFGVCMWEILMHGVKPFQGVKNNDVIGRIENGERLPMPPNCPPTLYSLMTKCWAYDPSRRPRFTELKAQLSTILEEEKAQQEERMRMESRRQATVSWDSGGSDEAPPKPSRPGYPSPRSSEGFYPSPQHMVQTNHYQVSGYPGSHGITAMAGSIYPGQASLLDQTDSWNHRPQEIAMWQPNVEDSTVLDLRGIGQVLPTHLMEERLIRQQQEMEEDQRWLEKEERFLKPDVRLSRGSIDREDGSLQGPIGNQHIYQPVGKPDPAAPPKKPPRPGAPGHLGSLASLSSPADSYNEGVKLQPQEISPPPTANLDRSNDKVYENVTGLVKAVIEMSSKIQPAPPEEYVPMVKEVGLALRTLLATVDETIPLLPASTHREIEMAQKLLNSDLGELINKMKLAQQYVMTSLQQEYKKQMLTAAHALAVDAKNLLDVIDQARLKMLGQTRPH

Compound	composite z-score [1]	composite z-score [2]	composite z-score [3]	composite z-score [4]	composite z-score [5]	composite z-score [6]	z-score [7]	composite z-score (Lefty1)	composite z-score [8]	z-score [9]	composite z-score [10]	z-score [11]	z-score [12]	z-score [13]	z-score [14]	composite z-score [15]	composite z-score [16]	composite z-score (Torsin-1A (Homo sapiens) [17])	composite z-score (Torsin-1A (Homo sapiens) [18])	composite z-score [19]
O=C1C2C=CC(C(O)C(c3ccccc3)c3ccccc3)N(Nc3ccccc3)C2C(=O)N1c1ccccc1 (stereo not given)	0.59	1.28	0.175	1.03	1.29	0.472	0.0105	0.707	0.882	-1.05 (inactive)	0.422	-0.374 (inactive)	-1.06 (inactive)	0.629 (inactive)	-0.222 (inactive)	0.828	0.271	0.616	0.984	0.734
O=c1cccc(-c2ccccc2C(F)(F)F)o1	-0.602	0.389	-0.0583	-2.29	-0.547	-0.661	-0.074	-0.599	-0.861	1.24 (inactive)	0.297	-0.121 (inactive)	0.0176 (inactive)	-0.471 (inactive)	-0.12 (inactive)	-0.318	0.763	0.242	0.0563	-0.999
COCCOC(=O)N1C(=O)[C@@]2(c3ccccc31)[C@H](C(=O)N1CCCCCCC1)[C@H]1C(=O)O[C@H](c3ccccc3)[C@H](c3ccccc3)N1[C@@H]2c1ccc(O)cc1	0.578	1.21	1.01	0.842	1.41	1.74	0.0314	1.69	1.25	0.047 (inactive)	1.21	-2.11 (inactive)	-1.14 (inactive)	-1.15 (inactive)	-1.03 (inactive)	2.17	2.13	2.14	2.57	2.17
C[N+](C)(C)CCCCCCNC(=O)[C@H]1C[C@H]2C(=O)NCC(=O)N2[C@H]1c1cccc(OCCO)c1	3.03	0.283	-0.27	0.0104	1.13	1.63	-0.883	1.6	0.273	-0.0987 (inactive)	-0.196	-0.103 (inactive)	0.052 (inactive)	-0.675 (inactive)	-0.487 (inactive)	-0.518	-0.14	1.1	0.781	2.17
COC(=O)[C@@]1(Cc2ccc(OC)cc2)[C@H]2c3cc(C(=O)N(C)C)n(Cc4ccsc4Br)c3C[C@H]2CN1C(=O)c1ccccc1	1.74	1.09	0.957	0.862	-0.244	-0.29	0.292	-0.538	0.669	1.05 (inactive)	0.286	-0.21 (inactive)	0.00572 (inactive)	0.597 (inactive)	0.217 (inactive)	0.705	0.571	-0.0008	0.808	0.105
CCOC(=O)C[C@H]1[C@H](OC(=O)c2ccc(-c3ccccc3)cc2)[C@@H](NC(=O)CC(C)C)c2cc(OCCCO)ccc2N1C(=O)Cc1ccc(OC)cc1	-0.283	0.686	0.0381	0.54	-0.195	0.0007	0.598	-0.276	0.535	0.491 (inactive)	0.0564	-0.155 (inactive)	0.606 (inactive)	0.0035 (inactive)	-0.163 (inactive)	0.438	-0.0223	-0.111	0.508	-0.307
C=CCN1C(=O)[C@]2(O[C@H](CCn3cc([C@H](O)c4ccccc4)nn3)[C@@H]([Si](C)(C)c3ccc(OC)cc3)[C@@H]2C)c2cc(N3C(=O)c4cccc5cccc3c45)ccc21	0.72	0.268	0.33	0.182	-0.167	0.102	1.01	0.102	0.453	-0.719 (inactive)	0.0898	-6.26 (inactive)	-0.774 (inactive)	9.81 (active)	-0.745 (inactive)	0.633	-0.255	-0.439	1.18	0.204
CC#CCO[Si](C#CCCCCCC)(C(C)C)C(C)C	-0.19	-0.419	-0.103	-1.49	-2.99	-2.42	-0.996	-1.93	0.064	0.944 (inactive)	-1.15	-1.03 (inactive)	-1.06 (inactive)	-0.374 (inactive)	2.09 (inactive)	-2.45	-0.288	-1.46	-1.03	-1.62
CO[C@H]1O[C@H](CO)[C@@H](OC(=O)Nc2ccc(C(F)(F)F)cc2)[C@H](OC(=O)Nc2ccccc2-c2ccccc2)[C@H]1OC(=O)Nc1ccccc1-c1ccccc1	1.7	1.26	0.735	1.04	1.27	0.686	-0.132	0.617	0.662	-0.68 (inactive)	0.856	-6.09 (inactive)	0.435 (inactive)	0.447 (inactive)	-0.747 (inactive)	0.967	0.0504	0.276	0.263	1.61
Cc1ccc(S[C@]2(C(=O)NCC(F)(F)F)CC(=O)N(C3CCCCC3)[C@@H]2c2ccc(CO)cc2)cc1	1.12	0.408	-0.35	-0.0988	-0.16	-0.257	2.02	-0.583	0.235	-0.0377 (inactive)	0.0911	-1.09 (inactive)	0.12 (inactive)	-0.529 (inactive)	-0.147 (inactive)	-0.777	-0.176	0.118	1.06	-0.121
